Growth inhibition data for eight compounds are collected here from PubChem BioAssay (NCI).

Compounds without any hit were thinned out: in the full panel of roughly 79,000, 15% have a hit. A number with no mark means an inactive call. The source made the active and inactive calls. No stated cut-off is given here; in the data, active means growth inhibition above about 70%; inactive means the rest.

The nature of the assay: NCI Yeast Anticancer Drug Screen. Data for the rad52 strain (AID 147).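 Further: 0% = growth of vehicle-treated control cultures.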 The conditions noted are these: S. cerevisiae rad52 mutant growth inhibition, hits give high values. The method, then: Growth inhibition of yeast strains with defined genetic alterations is measured as a screen for potential anti-cancer activity. Selected strains with alterations in DNA damage repair or cell cycle control were exposed to compounds and growth inhibition was measured relative to vehicle treated controls. The strain used in this assay is rad52

As to `CCc1[nH]nc(C(N)=O)c1N=NN(C)C`, the growth inhibition was 3% (at 1.2 µM); 20% (at 3.7 µM); 66% (at 11.0 µM); 97% (active) (at 33.0 µM); 97% (active) (at 100.0 µM).
For the compound `O=Nc1ccc(Nc2ccccc2)cc1`, the growth inhibition reads like this: (at 1.2 µM) -40%; (at 3.7 µM) -58%; (at 11.0 µM) -71%; (at 33.0 µM) -11%; (at 100.0 µM) 96% (active).
For the compound `COc1ccc(N2CN(C)CSC2=S)cc1`, the growth inhibition (at 1.2 µM) was -27%; the growth inhibition (at 3.7 µM) was -11%; the growth inhibition (at 11.0 µM) was -1%; the growth inhibition (at 33.0 µM) was 43%; the growth inhibition (at 100.0 µM) is 72% (active).
Taken in the same sequence, the figures for `Cn1c2nc3ccccc3c-2nc2ccccc21` were 25%, 88% (active), 97% (active), 98% (active) and 98% (active).
For the compound `COc1ccc(N=Nc2ccc3oc(=O)c(C(=O)Nc4ccccc4)cc3c2)cc1`, the growth inhibition runs as follows: (at 1.2 µM) -19%; (at 3.7 µM) -2%; (at 11.0 µM) 85% (active); (at 33.0 µM) 96% (active); (at 100.0 µM) 95% (active).
For the compound `COC(=O)c1oc([N+](=O)[O-])c(Cl)c1Cl`, the growth inhibition by setting is: (at 1.2 µM) 78% (active); (at 3.7 µM) 66%; (at 11.0 µM) 71% (active); (at 33.0 µM) 95% (active); (at 100.0 µM) 99% (active).
Take `O=C1c2ccccc2C(=O)c2cc(S(=O)(=O)Nc3ccccc3)ccc21`: the growth inhibition was 0% (at 1.2 µM); 7% (at 3.7 µM); 16% (at 11.0 µM); 26% (at 33.0 µM); 19% (at 100.0 µM).
Turning to `COc1cc([C@@H]2c3cc4c(cc3[C@@H](OC3OC5COC(C)OC5C(O)C3O)[C@H]3COC(=O)[C@H]23)OCO4)cc(OC)c1O` (stereo not given in full), the growth inhibition runs as follows: (at 1.2 µM) 1%; (at 3.7 µM) 4%; (at 11.0 µM) 20%; (at 33.0 µM) 51%; (at 100.0 µM) 81% (active).
